For 40 compounds, Potency results are on record in PubChem BioAssay (NCATS).

Several values for one entry are separate records, joined by “and”; a condition that tells them apart may be missing. Identical values can stand only once. Records with an inconclusive call do not appear. Entries that show only a call come without a potency. Activity calls are given as the source filed them. Calls come from the whole dose curve.
Potency is the fitted concentration of half-maximal effect.

The assay can be described thus: qHTS assay for small molecule disruptors of the mitochondrial membrane potential - 5 hr assay (AID 651755). Note: nearly all actives have a fitted effect of over 40% in size. The settings on record: JC-1-type ratio dye; series mostly up to 92.2 µM. The source says:
National Center for Advancing Translational Sciences [NCATS]
NIH Chemical Genomics Center [NCGC]
National Institutes of Environmental Health Sciences [NIEHS]
National Toxicology Program [NTP]
Mitochondrial membrane potential (MMP), one of the parameters for mitochondrial function, is generated by mitochondrial electron transport chain that creates an electrochemical gradient by a series of redox reactions. This gradient drives the synthesis of ATP, a crucial molecule for various cellular processes. Measuring MMP in living cells is commonly used to assess the effect of chemicals on mitochondrial function. […] The dye accumulates in the mitochondria of healthy cells as aggregates, with red fluorescence. The mitochondrial potential collapses and the dye can no longer accumulate in the mitochondria and remains in the cytoplasm in monomers, with green fluorescence.
2,000 HepG2 cells in 5 uL/well were dispensed into black, clear-bottom 1536-well plates using a Multidrop Combi (Thermo Scientific) dispenser. The assay plates were incubated overnight at 37C to allow cells to attach to the wells, followed by the transfer of 23 nL compound or DMSO vehicle by a pin tool (Kalypsys). The plates were incubated for 5 hr at 37C and 5% CO2, followed by the addition of 5 uL of 2X Mito-MPS dye (BD Biosciences) into each well using Flying Reagent Dispenser (Aurora Discovery) and then following 30 min incubation at 37C. Fluorescence intensity (490nm excitation and 535nm emission for monomers; and 540nm excitation and 590nm emissions for aggregates) was measured using an Envision plate reader.
On the technique in general: Quantitative high-throughput screening tests each substance at several concentrations.
`COc1ccc(C=O)cc1OC`: the Potency result was “inactive”.

As for `CC(C)(c1ccccc1)c1ccc(O)cc1`, the Potency was 33.5 µM (active).

Regarding `ClC1=C(Cl)C2(Cl)C3C4C=CC(C4)C3C1(Cl)C2(Cl)Cl` (stereo not given), the Potency entry was “inactive”.

`COC1=CC(=O)OC(CCc2ccccc2)C1` (stereo not given): the Potency entry was “inactive”.

Turning to `Cc1cccc([N+](=O)[O-])c1`, the Potency entry is “inactive”.

`c1ccc(-c2ccccc2)cc1`: the Potency entry was “inactive”.

With `CCN(CC)c1ccccc1`, the Potency result is “inactive”.

As for `COc1ccc(N)cc1`, the Potency entry was “inactive”.

For `CCCCOCCOP(=O)(OCCOCCCC)OCCOCCCC`, the Potency entry is “inactive”.

Regarding `O=C(Cl)C(Cl)(Cl)Cl`, the Potency entry is “inactive”.

With `O=C(O)COc1ccc(Cl)cc1Cl`, the Potency entry was “inactive”.

Turning to `CCC[CH2][Sn]([Cl])([Cl])[Cl]`, the Potency entry was “inactive”.

With `ClC(Cl)=C(Cl)C(Cl)=C(Cl)Cl`, the Potency entry was “inactive”.

In the case of `CC(C)(C)OO`, the Potency entry was “inactive”.

Consider `C=CC(N)=O`, for which the Potency result was “inactive”.

For the compound `NC(=S)Nc1ccccc1`, the Potency result was “inactive”.

Turning to `C=CC1CC=CCC1` (stereo not given), the Potency result is “inactive”.

On to `c1nc[nH]n1`, for which the Potency result was “inactive”.

Consider `N#CCCCl`, for which the Potency entry was “inactive”.

In the case of `Clc1nc(Cl)nc(Cl)n1`, the Potency entry is “inactive”.

As for `Brc1ccccc1`, the Potency entry is “inactive”.

On to `CCCCCCCCCc1ccc(O)cc1`, for which the Potency was 16.8 µM (active).

Regarding `CC(C)(OO)c1ccccc1`, the Potency result is “inactive”.

`CC(=O)[O-].CC(=O)[O-].O.O.O.[Pb+2]`: the Potency entry is “inactive”.

For the compound `ClCBr`, the Potency entry is “inactive”.

Turning to `O=NN(CCO)CCO`, the Potency entry was “inactive”.

As for `COC1=CC(=O)O[C@@H](/C=C/c2ccc3c(c2)OCO3)C1`, the Potency entry is “inactive”.

For `ClC1=C(Cl)C2(Cl)C3C4CC(C5OC45)C3C1(Cl)C2(Cl)Cl` (stereo not given), the Potency result is “inactive”.

As for `Cc1cccc(C#N)c1`, the Potency entry was “inactive”.

Regarding `C[C@H]1CCCC(=O)CCC/C=C/c2cc(O)cc(O)c2C(=O)O1`, the Potency is 33.5 µM (active) and 37.6 µM (active).

As for `C=C(C)C(=O)OCC1CO1` (stereo not given), the Potency result is “inactive”.

For `CCOc1ccc(N)cc1`, the Potency result was “inactive”.

In the case of `COC(=O)NC(=S)Nc1ccccc1NC(=S)NC(=O)OC`, the Potency entry is “inactive”.

Regarding `CCSC(=O)Cl`, the Potency entry is “inactive”.

Consider `c1ccc2c(c1)CCCC2`, for which the Potency result is “inactive”.

`CCCCCCCC(=O)Cl`: the Potency result is “inactive”.

Regarding `O=[N+]([O-])c1cccc2ccccc12`, the Potency result is “inactive”.

Consider `CC(O)CCl` (stereo not given), for which the Potency entry is “inactive”.

With `O=C(Cl)/C=C/C(=O)Cl`, the Potency entry was “inactive”.

Turning to `C=CCOC(=O)c1ccccc1N`, the Potency entry is “inactive”.
